Molecules are shown by their SMILES. Results filed as inconclusive are left out. Activity calls are given as the source filed them. Unless noted, the call rests on the fitted dose curve.

The first test addresses Nuclear receptor ROR-gamma (Homo sapiens) (UniProt P51449). Description: qHTS assay to identify small molecule antagonists of the retinoid-related orphan receptor gamma (ROR-gamma) signaling pathway (AID 1159521; active means well fitted inhibition curve with a large enough effect in the repeat runs; further: top concentration of the series differs between compounds; on the % scale 0 is the no-effect control and ±100 the full control effect; nearly all actives have a fitted effect of over 50% in size). The following applies: Tet-on RORgamma CHO cells, RORE-luciferase, 16 h; series mostly up to 92.4 µM; activity change, negative = inhibition: at the top concentration. The essentials: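 RORγ antagonism is scored from reduced reporter luminescence in Tet-on CHO cells. Induction used 1 uM final doxycycline hyclate for 16 h at 37 C, following a 2 h compound exposure.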
In general terms: qHTS replaces the single test concentration by a dilution series.
Regarding `CCCCCN(CCCCC)C(=O)C(CCC(=O)O)NC(=O)c1ccc(Cl)c(Cl)c1` (centres undefined), the “activity change, negative = inhibition” value was -1.33% [at 42.5 µM] (inactive).

Regarding `NC(=O)c1c(Cl)cccc1Cl`, the “activity change, negative = inhibition” value was -0.0755% (inactive).

As for `C=CCn1c(=O)n([C@@H]2O[C@H](CO)[C@@H](O)[C@H]2O)c2nc(N)[nH]c(=O)c21`, the “activity change, negative = inhibition” value is 43.6% [at 42.5 µM] (inactive).

Take `C1CCCCCCCCCCC1`: the activity change, negative = inhibition was -5.57% [at 19 µM] (inactive).

For the compound `CCCC(C)C(=O)O` (centres undefined), the “activity change, negative = inhibition” value was -25.8% (inactive).

In the case of `NS(=O)(=O)c1cc(C2(O)NC(=O)c3ccccc32)ccc1Cl` (centres undefined), the “activity change, negative = inhibition” value is 13.4% [at 42.5 µM] (inactive).

Regarding `C=CC(=O)N1CCOCC1`, the “activity change, negative = inhibition” value was 43% (inactive).

On to `CCCCCCCCCCC1CO1` (centres undefined), for which the “activity change, negative = inhibition” value was 23.6% (inactive).

Turning to `OC1OC[C@@H](O)[C@H](O)[C@H]1O` (some centres undefined), the “activity change, negative = inhibition” value was 0.713% (inactive).

Turning to `CC(C)=CCC/C(C)=C/C(=O)O`, the “activity change, negative = inhibition” value is 18.4% (inactive).

Tested on in the next test: not listed separately
Description: qHTS assay to identify small molecule agonists of the AP-1 signaling pathway - cell viability counter screen (AID 1159525). Further: nearly all actives have a fitted effect of over 55% in size. The following applies: ME-180 AP-1-bla cells viability, ATP luminescence, 5 h; series mostly up to 76.8 µM; viability change, negative = cytotoxic: at the top concentration. In a few lines:
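AP-1-bla ME-180 cells in Opti-MEM with 0.5% dialyzed FBS, compound exposure 5 h at 37 C in 15-point titration. Viability read in the same wells as ATP content by CellTiter-Glo luminescence, normalised to tetra-n-octylammonium bromide and DMSO controls.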
Take `Nc1cc(C(Cl)=C(Cl)Cl)c(S(N)(=O)=O)cc1S(N)(=O)=O`: the “viability change, negative = cytotoxic” value is -0.215% [at 35.3 µM] (inactive).

As to `CCCCOCC(C)OCC(C)O` (centres undefined), the “viability change, negative = cytotoxic” value was 4.32% (inactive).

On to `C=CC(=O)OCCCCCC`, for which the “viability change, negative = cytotoxic” value was 2.46% (inactive).

As to `Cc1nccn1CC1CCc2c(c3ccccc3n2C)C1=O` (centres undefined), the “viability change, negative = cytotoxic” value was 7.86% [at 35.3 µM] (inactive).

On to `CCCCCCCCCCCCCCCCCCOCC(O)CO` (centres undefined), for which the “viability change, negative = cytotoxic” value was 1.57% [at 35.3 µM] (inactive).

Regarding `Cc1ccccc1C(=O)O`, the “viability change, negative = cytotoxic” value was 0.107% (inactive).

On to `C#CC(C)(O)CC(C)C` (centres undefined), for which the “viability change, negative = cytotoxic” value was -1.54% (inactive).

`CCCCCCCCC=O`: the “viability change, negative = cytotoxic” value is 0.692% (inactive).

In the case of `CO`, the “viability change, negative = cytotoxic” value was 0.0729% (inactive).

For `C/C=C1\C(=O)C[C@H]2[C@@H]3CCC4=CC(=O)CC[C@]4(C)[C@H]3CC[C@]12C`, the “viability change, negative = cytotoxic” value is 4.59% [at 35.3 µM] (inactive).

In the case of `COc1cc(O)cc(O)c1`, the “viability change, negative = cytotoxic” value was -3.17% [at 35.3 µM] (inactive).

With `Oc1cc(O)c2c(c1)O[C@H](c1ccc(O)c(O)c1)[C@H](O)C2`, the “viability change, negative = cytotoxic” value is -4.41% [at 35.3 µM] (inactive).

Take `COc1cc(C(=O)N2CCOCC2)cc(OC)c1OC`: the “viability change, negative = cytotoxic” value is 4.74% [at 35.3 µM] (inactive).

As for `CCCCc1ccc2cccc(S(=O)(=O)O)c2c1`, the “viability change, negative = cytotoxic” value was 0.622% (inactive).

Regarding `Nc1ncnc2c1ncn2Cc1c(F)cccc1Cl`, the “viability change, negative = cytotoxic” value is -4.52% [at 35.3 µM] (inactive).

As to `c1ccc(CCCc2ccccn2)cc1`, the “viability change, negative = cytotoxic” value was -1.9% (inactive).

Consider `O=C(CCOCCOCCOCCOCCC(=O)Nc1c(I)cc(I)c(C(=O)O)c1I)Nc1c(I)cc(I)c(C(=O)O)c1I`, for which the “viability change, negative = cytotoxic” value is -0.0999% [at 35.3 µM] (inactive).

Regarding `CC1=CCC2C(C1)C2(C)C` (centres undefined), the “viability change, negative = cytotoxic” value was -2.46% (inactive).

For the compound `C=C(C)[C@H]1CC=C(C)CC1`, the “viability change, negative = cytotoxic” value was 4.08% (inactive).

Take `CCO[Si](C)(OCC)OCC`: the “viability change, negative = cytotoxic” value is -0.912% (inactive).

Turning to `CC(C)c1ccc2oc3nc(N)c(C(=O)O)cc3c(=O)c2c1`, the “viability change, negative = cytotoxic” value was -11.5% [at 35.3 µM] (inactive).

On to `N#CCN(CC#N)CCN(CC#N)CC#N`, for which the “viability change, negative = cytotoxic” value was -1.12% (inactive).

`CCCCCN(CCCCC)C(=O)C(CCC(=O)O)NC(=O)c1ccc(Cl)c(Cl)c1` (centres undefined): the “viability change, negative = cytotoxic” value was -22.6% [at 35.3 µM] (inactive).

As for `NC(=O)c1c(Cl)cccc1Cl`, the “viability change, negative = cytotoxic” value is -3.4% (inactive).

As to `C=CCn1c(=O)n([C@@H]2O[C@H](CO)[C@@H](O)[C@H]2O)c2nc(N)[nH]c(=O)c21`, the “viability change, negative = cytotoxic” value was 0.455% [at 35.3 µM] (inactive).

On to `CCCC(C)C(=O)O` (centres undefined), for which the “viability change, negative = cytotoxic” value was 0.661% (inactive).

`NS(=O)(=O)c1cc(C2(O)NC(=O)c3ccccc32)ccc1Cl` (centres undefined): the “viability change, negative = cytotoxic” value was 1.98% [at 35.3 µM] (inactive).

Take `C=CC(=O)N1CCOCC1`: the “viability change, negative = cytotoxic” value is 0.218% (inactive).

Take `CCCCCCCCCCC1CO1` (centres undefined): the “viability change, negative = cytotoxic” value was 1.98% (inactive).

As for `OC1OC[C@@H](O)[C@H](O)[C@H]1O` (some centres undefined), the “viability change, negative = cytotoxic” value was -3.27% (inactive).

Turning to `CC(C)=CCC/C(C)=C/C(=O)O`, the “viability change, negative = cytotoxic” value is 7.64% (inactive).

Tested on in another test: not listed separately
Description: qHTS assay to identify small molecule agonists of the AP-1 signaling pathway (AID 1159526). Further: on the % scale 0 is the no-effect control and ±100 the full control effect. As to conditions: ME-180 (cervical carcinoma) AP-1-bla reporter, beta-lactamase FRET ratio, 5 h; series mostly up to 76.8 µM; activation: at the top concentration.
Consider `Nc1cc(C(Cl)=C(Cl)Cl)c(S(N)(=O)=O)cc1S(N)(=O)=O`, for which the “activation” value was -5.35% [at 35.3 µM] (inactive).

On to `CCCCOCC(C)OCC(C)O` (centres undefined), for which the “activation” value is -5.03% (inactive).

On to `C=CC(=O)OCCCCCC`, for which the “activation” value was -7.8% (inactive).

For `CC(C)=CC(=O)O`, the “activation” value is -0.338% (inactive).

On to `CN(C)CCOC(c1ccc(Cl)cc1)c1ccccn1` (centres undefined), for which the “activation” value is 3.85% [at 35.3 µM] (inactive).

As to `Cc1ccc(N)cc1[N+](=O)[O-]`, the “activation” value was -3.12% (inactive).

Take `Cc1nccn1CC1CCc2c(c3ccccc3n2C)C1=O` (centres undefined): the “activation” value is -6.02% [at 35.3 µM] (inactive).

As to `C=C(C)C(=O)OCCC(C)OC(=O)C(=C)C` (centres undefined), the “activation” value was -1.26% (inactive).

For `CCCCCCCCCCCCCCCCCCOCC(O)CO` (centres undefined), the “activation” value is -1.29% [at 35.3 µM] (inactive).

On to `Cc1ccccc1C(=O)O`, for which the “activation” value is 1.08% (inactive).

For the compound `CCN(CC)C(=O)c1ccc(O)c(OC)c1`, the “activation” value was -1.15% [at 35.3 µM] (inactive).

As to `C#CC(C)(O)CC(C)C` (centres undefined), the “activation” value is 0.641% (inactive).

Consider `CCCCCCCCC=O`, for which the “activation” value was -3.75% (inactive).

Turning to `CO`, the “activation” value was 3.7% (inactive).

As to `C/C=C1\C(=O)C[C@H]2[C@@H]3CCC4=CC(=O)CC[C@]4(C)[C@H]3CC[C@]12C`, the “activation” value is 7% [at 35.3 µM] (inactive).

As for `COc1cc(O)cc(O)c1`, the “activation” value is 0.64% [at 35.3 µM] (inactive).

As to `Oc1cc(O)c2c(c1)O[C@H](c1ccc(O)c(O)c1)[C@H](O)C2`, the “activation” value is 0.0251% [at 35.3 µM] (inactive).

Consider `COc1cc(C(=O)N2CCOCC2)cc(OC)c1OC`, for which the “activation” value was -2.98% [at 35.3 µM] (inactive).

Take `CCCCc1ccc2cccc(S(=O)(=O)O)c2c1`: the “activation” value was -2.49% (inactive).

Consider `Nc1ncnc2c1ncn2Cc1c(F)cccc1Cl`, for which the “activation” value is -10.2% [at 35.3 µM] (inactive).

Take `c1ccc(CCCc2ccccn2)cc1`: the “activation” value was 11.1% (inactive).

On to `O=C(CCOCCOCCOCCOCCC(=O)Nc1c(I)cc(I)c(C(=O)O)c1I)Nc1c(I)cc(I)c(C(=O)O)c1I`, for which the “activation” value is -7.93% [at 35.3 µM] (inactive).

With `CC1=CCC2C(C1)C2(C)C` (centres undefined), the “activation” value was -1.54% (inactive).

On to `C=C(C)[C@H]1CC=C(C)CC1`, for which the “activation” value was 5.22% (inactive).

`CCO[Si](C)(OCC)OCC`: the “activation” value is 2.61% (inactive).

As for `CC(C)c1ccc2oc3nc(N)c(C(=O)O)cc3c(=O)c2c1`, the “activation” value is -11.7% [at 35.3 µM] (inactive).

Consider `N#CCN(CC#N)CCN(CC#N)CC#N`, for which the “activation” value is -11.5% (inactive).

In the case of `Cc1c(C)n(CCN(C)C)c2ccc(C(=O)OCCN(C)C)cc12`, the “activation” value is 19.3% [at 35.3 µM] (inactive).

Turning to `CCCCCN(CCCCC)C(=O)C(CCC(=O)O)NC(=O)c1ccc(Cl)c(Cl)c1` (centres undefined), the “activation” value was -1.42% [at 35.3 µM] (inactive).

Take `NC(=O)c1c(Cl)cccc1Cl`: the “activation” value was 2.12% (inactive).

Take `C=CCn1c(=O)n([C@@H]2O[C@H](CO)[C@@H](O)[C@H]2O)c2nc(N)[nH]c(=O)c21`: the “activation” value was -0.0409% [at 35.3 µM] (inactive).

With `C1CCCCCCCCCCC1`, the activation was -0.287% [at 15.8 µM] (inactive).

Regarding `CCCC(C)C(=O)O` (centres undefined), the “activation” value was 0.0153% (inactive).

`NS(=O)(=O)c1cc(C2(O)NC(=O)c3ccccc32)ccc1Cl` (centres undefined): the “activation” value was 5.08% [at 35.3 µM] (inactive).

Turning to `C=CC(=O)N1CCOCC1`, the “activation” value is -4.91% (inactive).

As to `CCCCCCCCCCC1CO1` (centres undefined), the “activation” value is -2.53% (inactive).

Turning to `OC1OC[C@@H](O)[C@H](O)[C@H]1O` (some centres undefined), the “activation” value was -8.03% (inactive).

For `CC(C)=CCC/C(C)=C/C(=O)O`, the “activation” value is 16.1% (inactive).

The record behind these values is PubChem BioAssay (Tox21).
